From PubChem BioAssay AID624330 (Southern Research Specialized Biocontainment Screening …, 2012)
The whole screen tested about 340,000 compounds, of which about 2,100 (0.62%) were called active.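 Rule for the calls: active = first-screen hits whose inhibition reached a set limit at any dose in the follow-up dose series; inconclusive = inhibition above the set first-screen limit but never retested; inactive = the rest.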 These entries were drawn from the full list. Measured potencies and affinities stand elsewhere.

biological target: Rac GTPase-activating protein 1 (Homo sapiens) (UniProt Q9H0H5); assay: MgcRacGAP GTPase-activating activity inhibitors, confirmation, biochemical, ADP Hunter fluorescence, primary and confirmatory (AID 624330); conditions: MgcRacGAP-stimulated Rac1 GTP hydrolysis, at 30 µM, stronger effect = higher value, GST-tagged Rac1 F28L mutant substrate;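 note: fluorescence reports GDP produced by GAP-driven GTP hydrolysis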
Sequence (Q9H0H5 whole entry, looked up): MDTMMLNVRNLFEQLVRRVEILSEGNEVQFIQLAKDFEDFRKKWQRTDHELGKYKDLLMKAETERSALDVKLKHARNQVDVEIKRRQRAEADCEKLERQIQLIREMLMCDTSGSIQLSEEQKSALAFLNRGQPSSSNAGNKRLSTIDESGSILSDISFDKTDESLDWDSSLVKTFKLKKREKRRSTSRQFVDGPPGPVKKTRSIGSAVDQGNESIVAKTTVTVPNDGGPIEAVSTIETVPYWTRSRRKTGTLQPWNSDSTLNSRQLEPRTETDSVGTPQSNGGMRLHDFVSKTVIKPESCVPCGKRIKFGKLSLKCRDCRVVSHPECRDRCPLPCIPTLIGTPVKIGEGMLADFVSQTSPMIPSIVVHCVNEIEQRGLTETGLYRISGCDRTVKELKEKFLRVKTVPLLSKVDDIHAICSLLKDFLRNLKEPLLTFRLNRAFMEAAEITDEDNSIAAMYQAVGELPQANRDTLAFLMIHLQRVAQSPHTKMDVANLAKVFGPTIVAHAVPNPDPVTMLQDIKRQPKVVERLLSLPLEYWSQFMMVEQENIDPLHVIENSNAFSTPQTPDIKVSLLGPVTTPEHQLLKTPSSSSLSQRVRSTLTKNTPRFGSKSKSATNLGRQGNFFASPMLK

inhibition, inactive:
O=C(O)[C@H](CSCc1ccccc1)NS(=O)(=O)c1ccc(F)cc1 9.02%
CCCCn1c(SCC(=O)c2ccccc2)nc2ccsc2c1=O 9.24%
CCCCn1c(SCC(=O)Nc2cc(C)[nH]n2)nc2ccsc2c1=O 9.99%
C=CCn1c(SCC(=O)NC2CC2)nc2sc(CC)cc2c1=O 2.06%
C=CCn1c(SCC(=O)Nc2cc(C)on2)nc2sc(CC)cc2c1=O -5.28%
CN(Cc1ccccc1)C(=O)COC(=O)/C=C/c1ccco1 7.88%
Cc1ccc(NC(=O)Cn2nc(C(=O)O)c3ccccc3c2=O)cc1S(=O)(=O)N1CCOCC1 5.1%
COc1ccc2c(C)cc3nnnn3c2c1 7.23%
COc1ccc2c(C)cc3nncn3c2c1 5.43%
Nc1ccn([C@@H]2O[C@H](COS(=O)(=O)O)[C@@H](O)[C@H]2O)c(=O)n1 9.68%
COc1cc(CNCc2cccc(OC)c2OC)cc(OC)c1 20.9%
COCC(C)NCc1cc(Br)ccc1OC (configuration not stated) 26.2%
COc1cccc(CNCc2cccc(Br)c2)c1OC 24.4%
COCC(C)NCc1cccc(C)c1 (configuration not stated) 5.01%
COc1ccccc1CNCc1ccc(OC)c(OC)c1OC 20.1%
COc1cccc(CNCc2ccccn2)c1OC 8.4%
N#CCCn1cc(C(=O)Nc2ccc(C(=O)O)cc2)c(-c2ccc([N+](=O)[O-])cc2)n1 5.44%
O=C(C(=O)c1ccc(O)cc1)c1ccccc1 3.36%
O=C1Cn2c(nc3ccccc32)-c2ccccc2N1 1.15%
CCCCc1ccc(S(=O)(=O)NCCCN2CCCC2=O)cc1 6.42%
Cc1ccc(Cn2c(CCNc3nc(-c4ccc(Cl)c([N+](=O)[O-])c4)cs3)nc3cc(Cl)c(Cl)cc32)cc1 7.46%
CC(C)(C)OC(=O)C[C@H]1C/C=C\C[C@@H](CC(=O)N[C@@H](CO)Cc2ccccc2)C(=O)NC[C@H](c2ccccc2)OC1=O 2.19%
Cc1cn(C2CC(OC(=O)C(C)C)C(CO)O2)c(=O)[nH]c1=O (configuration not stated) 6.43%
O=c1[nH]cn[nH]1 0.25%
CC(CCN(C)C)OC(=O)c1ccc(C(C)c2ccccc2)o1 (configuration not stated) 1.78%
Brc1ccc2c(c1)OCCOCCOCCOCCOCCOCCO2 0.25%
Oc1c(Cl)cc(Cl)cc1C=Nc1ccc2c(c1)OCCO2 4.97%
Oc1c(Br)cc(Br)cc1C=Nc1ccc2c(c1)OCO2 15.4%
Brc1ccc2c(c1)OCCOCCOCCOCCOCCO2 8.26%
O=S(=O)(c1ccc(SCc2cccc(Cl)c2)nc1)N1CCCC1 2.55%
CC(=O)c1cccc(OC(=O)C2=CC=CN3CCS(=O)(=O)N=C23)c1 7.32%
COc1ccc2c(c1)c1nc3ccccc3nc1n2Cc1ccc(OC)c(OC)c1 8.38%
COc1cccc(CN(C)C(=O)Nc2cccc(C(F)(F)F)c2)c1OC -4.29%
Brc1ccc(OCc2nnc3n2CCC3)cc1 5.52%
O=C(COc1cccnc1[N+](=O)[O-])N1CCc2ccccc21 0.83%
CCN(CC)c1ccc(-c2c(C#N)c(N)nc(OC)c2C#N)cc1 -1.06%
COc1ccc(N=c2sc3ccccc3n2C)cc1 3.05%
Cn1c(=Nc2ccccc2)sc2ccccc21 4.04%
CCC(=NOCc1ccccc1)C(=O)NNS(=O)(=O)c1ccc(C)cc1 0.04%
O=C(N/N=C/c1cccc(O)c1)c1ccc(-n2cnnn2)cc1 1.77%
Nc1ccc(C(=O)N/N=C/c2cn(Cc3ccccc3)c3ccccc23)cc1 0.58%
COc1cc(C=NNc2nc3c([nH]2)c(=O)n(C)c(=O)n3C)ccc1O 12.7%
COc1cc(C(=O)N/N=C/c2cn(Cc3cccc(F)c3)c3ccccc23)ccc1O 28.6%
COc1cc(C(=O)N/N=C/c2ccc(OC(=O)c3ccccc3)c(OC)c2)ccc1O 25.2%
O=C(N/N=C/c1ccc(F)cc1)c1ccc(-n2cnnn2)cc1 -4.33%
COc1ccc(/C=N/NC(=O)c2ccc(-c3ccccc3)cc2)cc1O 25.4%
COc1cc(/C=N/Nc2ccccc2C(F)(F)F)ccc1O 20.2%
CCn1c(CNC(=O)c2ccco2)nnc1SCC(=O)c1ccccc1 13.1%
CCN(CC)S(=O)(=O)c1cccc(NC(=O)C(=O)c2c(-c3ccccc3)cc3ccccn23)c1 9%
O=C(/C=C/c1ccc(Cl)cc1)N1CCN(Cc2ccccc2)CC1 10.8%
CC(Oc1ccc(Br)cc1)C(=O)Nc1ccc(S(=O)(=O)Nc2nccs2)cc1 (configuration not stated) 3.41%
COc1ccc(/C=N/NC(=O)c2cc[n+]([O-])cc2)cc1 2.43%
COc1ccc(NS(=O)(=O)c2cccc(C(=O)N/N=C/c3ccc(O)cc3)c2)cc1 16.4%
COc1cc(/C=N/Nc2ccccc2)ccc1O 13%
COc1cc(C=NCc2ccccc2)ccc1O 15.5%
COc1ccc(/C=N/Nc2cc(=O)n(C)c(=O)n2C)cc1OC 1.57%
COc1ccc(/C=N/NC(=O)c2cc[n+]([O-])cc2)cc1OC 1.48%
COc1ccc(NS(=O)(=O)c2cccc(C(=O)NN=Cc3ccc(OC)c(O)c3)c2)cc1 22.5%
Cn1c(N/N=C\c2cccc(O)c2)cc(=O)n(C)c1=O 11.6%
Cc1ccc(C(=O)N2CCN(S(=O)(=O)c3ccc(C)c([N+](=O)[O-])c3)C2)cc1 6.42%
O=S(=O)(c1ccc(-c2csc(=Nc3ccccc3)n2CCCN2CCOCC2)cc1)N1CCOCC1 3.34%
CCCCCCCNC(=O)C1(CC2CC(c3ccc(Cl)cc3)=NO2)CCN(C(=O)Cc2ccc(F)cc2)CC1 (configuration not stated) 4.28%
